uPA surface inh: cell surface uPA generation inhibition; 330,000 tested, 0.31% active; Potency, µM (top dose mostly 38.3 µM), without a hit: at the highest dose activity change, negative = inhibition, hits mostly inhibitors; cell surface uPA generation assay, qHTS; active = well fitted inhibition curve with a large enough effect; inconclusive = small, poorly fitted or top-dose-only effect; inactive = no such curve, though single readings can be large or run the other way; tested in mouse RAW 264.7 cells; note: potency is the fitted concentration of half-maximal effect; nearly all actives have a fitted effect of over 55% in size
HT1080 IDH1KD tx: HT-1080 IDH1 knockdown cell toxicity (counter line); Potency, µM (series often up to 46.1 µM), inactives show at the highest dose activity, negative = toxicity, hits mostly cytotoxic; 360,000 tested, 2% active; HT-1080 IDH1 knockdown viability, ATP luminescence, 48 h;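 note: potency is the fitted concentration of half-maximal effect; 0% = DMSO wells and -100% = cell-free medium wells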
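Luminescent ATP read-out (CellTiter-Glo, 10 min at room temperature) after 48 h compound exposure at 37 °C gave viability of IDH1-knockdown HT-1080 cells. Activity was normalised to DMSO and cell-free wells, then fitted as concentration-response curves.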
IL-1B inflam inh: inflammasome signaling inhibition, IL-1 beta readout; THP-1 LPS/ATP IL-1B secretion, AlphaLISA, 16 h; active compounds read low; activity change, % at 57.5 µM; 360,000 tested, 4.7% active; AID 743279; in the data active = activity change below about -50%; inconclusive = mostly about -30% to -49%
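THP-1 cells pretreated 1 hr with compounds (up to 57.5 uM final), then stimulated with LPS (250 ng/mL final) plus ATP (1.25 mM final); secreted IL-1B measured by AlphaLISA after 16 hr, decreased signal indicating inhibition.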
DT40 TDP1 no CPT: qHTS for Inhibitors of human tyrosyl-DNA phosphodiesterase 1 (TDP1): qHTS in cells in absence of CPT | DT40 Tdp1-/- hTDP1 cells, no CPT, ATP luminescence, 48 h | Potency, µM (highest dose often 46.2 µM), without a hit: at the highest dose activity change, negative = growth inhibition, usual class: inhibitors | 420,000 tested, 15% active | AID 686978, 2013; note: potency is the fitted concentration of half-maximal effect; nearly all actives have a fitted effect of over 55% in size
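Readout: luminescence from CellTiter-Glo after 30 min in the dark at RT. Cells: DT40 Tdp1-/- with stable hTDP1, 400/well. Exposure: compounds alone, ≥48 hr, 37 °C.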
DT40 TDP1 CPT: DT40-hTDP1 cell growth loss with CPT; 420,000 tested, 12% active; chicken DT40 Tdp1-/-;hTDP1 cells + 20 nM CPT, ATP luminescence, 48 h; Potency, µM (doses to about 46.2 µM), for the others: top-dose activity change, negative = growth inhibition, most hits filed as inhibitors; note: potency is the fitted concentration of half-maximal effect; nearly all actives have a fitted effect of over 55% in size
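Chicken DT40 Tdp1-/- cells complemented with human TDP1, 400 cells/well, exposed to compounds plus 20 nM camptothecin for at least 48 h at 37 C; viability read as ATP content by CellTiter-Glo luminescence.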
HT1080-NT tox: kills 2HG-producing HT-1080-NT fibrosarcoma cells; AID 686970; 360,000 tested, 1.6% active; Potency, µM (titrated, usually from 46.1 µM), for inactives: at the top dose activity, negative = less viability, most hits filed as cytotoxic; HT-1080-NT fibrosarcoma viability, CellTiter-Glo ATP luminescence, 48 h;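 note: NT is the 2HG producing partner of a matched IDH1 knockdown line; potency is the fitted concentration of half-maximal effect; 0% = DMSO-treated cells and -100% = media-only wells without cells; nearly all actives have a fitted effect of over 55% in size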
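Luminescent CellTiter-Glo readout after 48 hours of compound exposure at 37 degrees C defined viability of HT-1080-NT cells. Activity was normalized to DMSO wells and cell-free media wells; concentration-response curves were fitted and assigned curve classes.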
* marks the source's active call; other numbers are inactive results; ? = inconclusive; nt = no result given; [ ] = dose if it differs, or a comment. An excerpt weighted towards active compounds, which were near 19% of everything screened. Unless noted, calls come from the whole dose curve; as a rule, active = well fitted curve in the direction sought with a large enough effect; inconclusive = small, poorly fitted or top-dose-only effect, or another doubt; inactive = no such curve, though single readings can be large; an effect the other way counts as inactive or inconclusive. Unless noted, % is set by controls: 0 for no effect and ±100 for the full control effect.

SMILES	uPA surface inh	HT1080 IDH1KD tx	IL-1B inflam inh	DT40 TDP1 no CPT	DT40 TDP1 CPT	HT1080-NT tox
COC(=O)c1ccc(CCc2cc(O)ccc2O)cc1	-6%	?	?	5.2µM*	2.9µM*	26µM*
CCCCC1C(=O)CC[C@H]2[C@@H]1CC(=O)[C@@H]2C/C=C\CCCC(=O)O (some centres not stated)	?	?	?	21µM*	?	?
Cc1ccc(-c2nc(-c3nccc4ccccc34)oc2-c2ccccc2)cc1	-2%	-1%	-5	13µM*	?	0%
Cc1ccc(NC(=O)COCC(=O)Nc2ccc(C)cc2)cc1	12%	1%	-8	-3%	-7%	1%
O=C(COC(=O)c1cccc(S(=O)(=O)N2CCOCC2)c1)NCc1ccccc1	-5%	21%	-11	-4%	2%	6%
COc1cccc(C(C)(O)c2nc(/C=C/c3ccccc3)cs2)c1 (configuration not stated)	nt	-20%	29	18µM*	?	-29%
COc1c([N+](=O)[O-])ccc(N)c1N	nt	nt	nt	-21%	-18%	nt
Cc1ccc(C(=O)Cn2c(=N)n(N)c3ccccc32)cc1	-17%	-2%	?	?	?	-3%
CCOC(=O)c1cc2c(C)n(-c3ccc(C)cc3)c(C)c2ccc1=O	-13%	-20%	-66*	8.2µM*	15µM*	-29%
CC(C)Cc1nc(N2CCN(C(=O)c3ccco3)CC2)c(C#N)c2c1CCC2	-4%	?	-8	-29%	?	-17%
CCC(=O)Nc1ccc(/C(C)=N/NC(=O)c2c(-c3ccccc3Cl)noc2C)cc1	2%	7%	36	?	?	2%
CCN1CCN(C(=O)c2cc3c(s2)-c2c(C)cccc2OC3)CC1	?	-10%	-13	?	?	-1%
COc1cc(NC(=O)c2cccs2)c(C(=O)OCC(=O)c2cc(C)n(-c3ccccc3)c2C)cc1OC	4%	20%	15	21µM*	?	24%
Cc1cc(Nc2ccccc2Cl)c2ccccc2n1	-7%	-4%	-96*	13µM*	23µM*	-10%
COc1cc(-n2c(C)nc3ncn(-c4ccccc4)c3c2=O)cc(OC)c1OC	nt	1%	23	-24%	-2%	4%
Cc1cc(NC(=O)CN2CCc3ccccc3C2)nc2c1c(=O)oc1ccccc12	-4%	1%	3	18µM*	21µM*	-4%
COc1ccc(NC(=O)Cn2nnnc2-c2ccccc2F)c(C)c1	nt	nt	nt	-1%	-6%	nt
O=C(Cn1c(=O)c2cccn2c2ccc(F)cc21)NCCCN1CCN(c2ccccc2F)CC1	-2%	?	-11	?	?	?
COc1ccc(NC(=S)Nc2ccc(C)c(Cl)c2)cc1OC	25%	12%	-11	-26%	-30%	-10%
Cc1nc2c(-c3ccc(F)cc3)c(C)nn2c(C)c1CCC(=O)Nc1ccccc1F	3%	5%	-23	-18%	?	-1%
Cc1c(Cl)cccc1N=c1c([N+](=O)[O-])nn(-c2ccccc2)n1O	nt	-7%	30	0%	-13%	-3%
CCCCc1nn2c(=O)cc(COC(=O)c3cccs3)nc2s1	nt	nt	nt	-12%	-26%	nt
OCCCNc1ncnc2scc(-c3ccc(Cl)cc3)c12	-7%	?	-20	21µM*	?	-34%
NC(=O)c1cc2c3ccccc3ccn2c1-c1ccccc1	62%	?	-91*	0.21µM*	0.18µM*	1.6µM*
CCOC(=O)N1CCN(CCC(=O)c2ccc(Cl)cc2)CC1	-4%	-18%	-1	3.3µM*	2.3µM*	?
SMILES	uPA surface inh	HT1080 IDH1KD tx	IL-1B inflam inh	DT40 TDP1 no CPT	DT40 TDP1 CPT	HT1080-NT tox
O=S(=O)(Cc1ccccc1)N1CCN(Cc2ccccc2)CC1	nt	-4%	0	-17%	-30%	-8%[9.24 µM]
CC(C(=O)NC1CCCC1)N(C(=O)c1ccc(-c2ccccc2)[nH]1)c1ccccc1F (configuration not stated)	nt	?	?	?	-18%	?
CCOc1ccc2[nH]c(=O)c(CN(Cc3ccco3)C(=O)c3ccc(Br)cc3)cc2c1	-7%	-9%	2	3.3µM*	?	-13%
CCS(=O)(=O)c1ccc2oc(SCC(=O)NC(C)C3CC4CCC3C4)nc2c1 (configuration not stated)	3%	-7%[9.24 µM]	0	16µM*	?	-2%
CCSc1ccc2cc(OC)ccc2[n+]1CC	-4%	6%	0	7.3µM*	5.8µM*	14%
COc1ccccc1OCCOc1ccc(/C=C2/C(=N)N3OC(C)=CC3=NC2=O)cc1OC	2%	0%	27	?	?	0%
Nc1cccc(-c2cn3ccsc3n2)c1	nt	nt	nt	-13%	5%	nt
CCCN(CCC)CC(O)Cn1cc(/C=C/C(=O)c2ccc(C)cc2)c2ccccc21 (configuration not stated)	nt	nt	nt	21µM*	?	nt
CC(=O)Nc1cccc(-c2cn3cccnc3n2)c1	nt	nt	nt	2%	3%	nt
Cc1ccc2nc(-c3ccco3)c(Cc3ccccc3)n2c1	nt	23µM*	1	?	?	?
N#CC1(NC(=O)CN2C(=O)c3ccc([N+](=O)[O-])cc3C2=O)CCCCC1	1%	6%	1	-2%	-3%	7%
Cc1ccccc1NC(=O)c1sc2nc3c(c(-c4ccco4)c2c1N)CCC3	21%	16%	-69*	?	?	19%
CC(C)CC1C(=O)N(Cc2cn(CCC3OCCCO3)nn2)CCS(=O)(=O)N1Cc1ccc(-c2ccc(Cl)nc2)cc1 (configuration not stated)	nt	-17%	58	21µM*	?	-15%
COC(=O)CN1C(=O)C2(C(C#N)=C(N)Oc3n[nH]c(-c4cccs4)c32)c2ccccc21 (configuration not stated)	2%	10%	-7	-22%	7%	-2%

Screening data (PubChem BioAssay)
